Laboratory results reported in PubChem BioAssay (EPA / NIEHS).
Values joined by “and” are separate entries in the source; they are usually repeats but may differ in a detail not shown here. Equal values may be shown once. Records with an inconclusive call do not appear. A structure can be active in one record and inactive in another. Active and inactive are the calls of the source. How the source made its calls: active means hit-call score of the fitted dose curve at least 0.9, where 1 is the maximum; inconclusive means response in the unintended direction; inactive means score below 0.9.

tested on: Sodium/Iodide Symporter (NIS), SLC5A5 (gene 6528); assay: CPHEA_Stoker_NIS_Inhibition_RAIU: CPHEA's Radioactive Iodide Uptake (RAIU) Assay for Sodium/Iodide Symporter (NIS) Inhibition, Stoker and Laws Labs (AID 2283841)
Description: CPHEA_Stoker_NIS is a cell-based, single-readout assay that uses hNIS-HEK293T-EPA, a novel human kidney cell line expressing human NIS, with measurements taken at 2 hours after chemical dosing in a 96-well plate. This radioactive iodide uptake (RAIU) assay is used to identify inhibitors of NIS-mediated iodide uptake. A parallel cytoxicity assay (Cell Titer Glo, Promega) was also run in the same cell line.CPHEA_Stoker_NIS_Inhibition_RAIU is one of 2 assay components measured from the CPHEA_Stoker_NIS assay. It is designed to make measurements of radioactive substrate uptake to understand transporter function, as detected with 125-i signals by MicroBeta radioactivity plate reader technology.Data from the assay component CPHEA_Stoker_NIS_Inhibition_RAIU was analyzed at the endpoint, CPHEA_Stoker_NIS_Inhibition_RAIU, in the positive analysis fitting direction relative to DMSO as the negative control and baseline of activity. Measures of radioactive substrate uptake for loss-of-signal activity can be used to understand the effects on transporter function at the pathway level as they relate to the sodium-iodide symporter, gene SLC5A5. To generalize the intended target to other relatable targets, this assay endpoint is annotated to the transporter intended target family, where the subfamily is sodium-iodide symporter (NIS).
hNIS-HEK293T-EPA cells were seeded with a MultiFlo FX dispenser (BioTek, Winooski, VT) into ScintiPlate-96 microplates (Perkin Elmer, Waltham, MA) at a density of 4.0x10^4 cells per well in 200uL growth media and incubated for 40 hours before experimentation. On day of the assay, carrier-free 125I (Perkin-Elmer, Waltham, MA; specific activity: 17.4Ci/mg) was diluted with Hanks' balanced salt solution (Sigma, St. Louis, MO) supplemented with 10mM HEPES (uptake buffer; pH 7.4) at 5uCi/mL (288pg 125I/mL uptake buffer; 2.30nM). The assay was initiated by washing cells twice with 200uL uptake buffer using a 96-well Tecan HydroSpeed plate washer (Tecan, Mannedorf, Switzerland). Uptake buffer (59.7uL) was then added back to each well. Chemical samples (350nL at 200X) were administered using the HDR tool as previously described to achieve a 1X chemical/0.5% final DMSO concentration with subsequent addition of 10uL of 125I dilution (final [125I]: 329pM; 2.88pg/well) for a final reaction volume of 70uL/well. Cells were incubated at room temperature for 2 hours and then washed twice with 200uL ice cold uptake buffer. All uptake buffer was aspirated from wells, plates were sealed, and read on a MicroBeta2 plate reader (Perkin Elmer, Waltham, MA) using a detection protocol to measure CPM corresponding to intracellular 125I concentration. Each chemical concentration (0.001, 0.01, 0.1, 1.0, 10, and 100uM) was assayed in triplicate with three independent biological replicate plates (3 sequential cell passages). Additionally, a concentration response of NaClO4 (0.001, 0.01, 0.1, 1.0, 10, and 100uM) served as a positive control inhibition curve on each RAIU assay plate. DMSO control wells were assayed on each plate as a measure of maximum iodide uptake for normalization and determination of intra- and inter-assay variation. (Toxicol In Vitro, 2017, 40:66-78).

Row | SMILES | outcome | AC50
1 | COP(=S)(OC)Oc1nc(Cl)c(Cl)cc1Cl | inactive | 
2 | O=C(Nc1ccccc1)Nc1ccnc(Cl)c1 |  | 50 µM (active)
3 | N#CC(CCc1ccc(Cl)cc1)(Cn1cncn1)c1ccccc1 (stereo not given) |  | 76 µM (active)
4 | C=CCC1=C(C)C(OC(=O)C2C(C=C(C)C)C2(C)C)CC1=O (stereo not given) | inactive | 34 µM (active) and 50 µM (active)
5 | CCCCOC(=O)c1ccccc1C(=O)OCCCC | inactive | 
6 | CCON=C(CC)C1=C(O)CC(c2c(C)cc(C)cc2C)CC1=O (stereo not given) | inactive | 
7 | Cc1ccc(-c2c(Cl)nc(C#N)n2S(=O)(=O)N(C)C)cc1 | inactive | 
8 | CN(C)C(=S)SSC(=S)N(C)C | inactive | 
9 | C=CCC1=C(C)[C@@H](OC(=O)[C@@H]2[C@@H](C=C(C)C)C2(C)C)CC1=O |  | 50 µM (active)
10 | Cc1c(F)c(F)c(COC(=O)C2C(/C=C(\Cl)C(F)(F)F)C2(C)C)c(F)c1F (stereo not given) | inactive | 
11 | CS/C(C)=N/OC(=O)N(C)SN(C)C(=O)O/N=C(\C)SC | inactive | 
12 | OC(c1ccc(Cl)cc1)(c1cncnc1)c1ccccc1Cl (stereo not given) | inactive | 
13 | CCc1nn(C)c(C(=O)NCc2ccc(C(C)(C)C)cc2)c1Cl |  | 2.5 µM (active)
14 | CO/C=C(/C(=O)OC)c1ccccc1Oc1cc(Oc2ccccc2C#N)ncn1 | inactive | 
15 | CC(C)Oc1cc(-n2nc(C(C)(C)C)oc2=O)c(Cl)cc1Cl | inactive | 
16 | CCCC1COC(Cn2cncn2)(c2ccc(Cl)cc2Cl)O1 (stereo not given) | inactive | 
17 | COC(=O)N(OC)c1ccccc1COc1ccn(-c2ccc(Cl)cc2)n1 | inactive | 

Row | SMILES | outcome | AC50
18 | Fc1ccc(Oc2ccnc3cc(Cl)cc(Cl)c23)cc1 |  | 31.1 µM (active)
19 | CON(C)C(=O)Nc1ccc(Cl)c(Cl)c1 | inactive | 
20 | CCOC(=O)CC(SP(=S)(OC)OC)C(=O)OCC (stereo not given) | inactive | 
21 | COC(=O)C(C)Oc1ccc(Oc2ccc(Cl)cc2Cl)cc1 (stereo not given) | inactive | 
22 | C=CC1(C)OC(=O)N(c2cc(Cl)cc(Cl)c2)C1=O (stereo not given) | inactive | 
23 | CCCCNC(=O)OCC#CI |  | 9.77 µM (active)
24 | CCOc1cc(Oc2ccc(C(F)(F)F)cc2Cl)ccc1[N+](=O)[O-] |  | 22.1 µM (active)
25 | Oc1ccccc1-c1ccccc1 | inactive | 
26 | CC1COC(Cn2cncn2)(c2ccc(Oc3ccc(Cl)cc3)cc2Cl)O1 (stereo not given) |  | 11.5 µM (active)
27 | N#Cc1nn(-c2c(Cl)cc(C(F)(F)F)cc2Cl)c(N)c1S(=O)C(F)(F)F (stereo not given) |  | 26.8 µM (active)
28 | CCCN(CCC)c1c([N+](=O)[O-])cc(S(N)(=O)=O)cc1[N+](=O)[O-] | inactive | 
29 | CC(C)(C)c1ccc(CSc2cnn(C(C)(C)C)c(=O)c2Cl)cc1 | inactive | 
30 | COc1nc(NC(C)C)nc(NC(C)C)n1 | inactive | 
31 | C#CCOS(=O)OC1CCCCC1Oc1ccc(C(C)(C)C)cc1 (stereo not given) | inactive | 
32 | COc1ccc(C(c2ccc(OC)cc2)C(Cl)(Cl)Cl)cc1 | inactive | 
33 | CCOC(=O)C(Cl)Cc1cc(-n2nc(C)n(C(F)F)c2=O)c(F)cc1Cl (stereo not given) | inactive | 
34 | CCOP(=S)(OCC)SCn1c(=O)oc2cc(Cl)ccc21 |  | 34.5 µM (active)
